# Bioassay records as filed in PubChem.
# Only some compounds are listed: those with a hit (about 3.1% of all), similar ones and a draw of the others.
# MEKK3 PB1 HTS: MEKK3-MEK5 PB1 interaction, increase or decrease; Q99759; bead-based flow cytometry, Alexa488-MEK5 binding to MEKK3; actives lie on both sides; 0 = blocked by unlabeled MEK5, 100 = vehicle; binding response (% of control), % at 10 µM; 1.4% of 290,000 active;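 active means binding response more than 3 SD above or below the average of its plate-row segment, actives on both sides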;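 further: Alexa488 bead fluorescence after subtracting the streptavidin-only scavenger bead signal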
# MEKK2 WT-MEK5: raises or lowers MEK5 binding to wildtype human MEKK2 PB1 domain; AID 1531; 1.1% of 290,000 active; binding response (% of control), % at 10 µM; bead flow cytometry, Alexa488-MEK5 binding to MEKK2 WT; actives lie on both sides; Q9Y2U5; in the data active means binding response below about 67% or above about 130%
# MEKK2mut PB1 HTS: signal of MEK5 binding to mutant human MEKK2 PB1 domain | bead flow cytometry, Alexa488-MEK5 binding to MEKK2 mutant | percent response, % at 10 µM | 0.35% of 290,000 active; in the data active means percent response above about 24%, passing the limit was not always enough
# UBC13 inh: inhibitors of human UBC13 polyubiquitin chain formation. 0.47% of 330,000 active. P61088. inhibition, % at 20 µM. AID 485273. TR-FRET; in the data active means inhibition above about 45%, passing the limit was not always enough
# Target sequence (P61088 whole entry, looked up): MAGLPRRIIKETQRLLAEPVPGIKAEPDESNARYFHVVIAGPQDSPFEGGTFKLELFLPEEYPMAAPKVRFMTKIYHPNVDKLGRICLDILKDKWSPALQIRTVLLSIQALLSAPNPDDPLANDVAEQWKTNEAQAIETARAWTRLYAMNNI
# PREPL inh: inhibits the human prolyl oligopeptidase-like enzyme; Q4J6C6; recombinant PREPL, fluorescence polarization activity-based probe; inhibition, % at 5.96 µM; 0.68% of 320,000 active; in the data active means inhibition above about 43%;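 further: 0% = enzyme with DMSO and 100% = wells lacking enzyme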
# ATG4B inhibitor: inhibitors of human ATG4B cysteine protease; 0.51% of 340,000 active; inhibition, % at 8.33 µM; ATG4B cleavage of LC3-PLA2, NBD-HPC fluorescence, 1 h; Q9Y4P1; AID 504462; in the data active means inhibition above about 40%
# Target sequence (Q9Y4P1 whole entry, looked up): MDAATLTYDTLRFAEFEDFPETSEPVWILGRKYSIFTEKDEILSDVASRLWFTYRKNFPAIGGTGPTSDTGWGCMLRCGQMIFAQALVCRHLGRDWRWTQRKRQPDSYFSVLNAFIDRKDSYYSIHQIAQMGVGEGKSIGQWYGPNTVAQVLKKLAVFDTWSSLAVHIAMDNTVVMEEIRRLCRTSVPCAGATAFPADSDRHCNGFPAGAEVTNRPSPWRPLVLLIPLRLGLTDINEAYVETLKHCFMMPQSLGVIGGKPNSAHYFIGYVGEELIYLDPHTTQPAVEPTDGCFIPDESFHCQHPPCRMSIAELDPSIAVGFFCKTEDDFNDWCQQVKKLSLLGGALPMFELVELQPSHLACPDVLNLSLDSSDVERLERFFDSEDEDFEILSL
# MEKK2wt confirm: raises or lowers MEK5 binding to wildtype human MEKK2, retest; binding response (% of control), % at 10 µM; AID 1892; shares compounds with MEKK3 PB1 HTS; bead flow cytometry, Alexa488-MEK5 binding to MEKK2 WT; actives lie on both sides; 2.4% of 5,900 active; in the data active means binding response below about 16% or above about 210%; inactive means in between
# MEKK2mut-MEK5: signal of MEK5 binding to mutant human MEKK2, retest | shares compounds with MEKK3 PB1 HTS | 2% of 5,900 active | bead flow cytometry, Alexa488-MEK5 binding to MEKK2 mutant | AID 1893 | percent response, % at 10 µM; in the data active means percent response mostly above about 71%, no sharp cut-off; inactive means mostly below about 38%;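 further: higher means compound restores mutant binding toward wildtype level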
# MEKK3-MEK5 inh: MEKK3-MEK5 PB1 inhibition, single concentration confirmation; bead flow cytometry, Alexa488-MEK5 binding to MEKK3; active compounds read low; 1.8% of 5,900 active; binding response (% of control), % at 10 µM; shares compounds with MEKK3 PB1 HTS;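 active means binding response below 72% of control, or above a set upper limit, though filed actives all read lower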;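 further: 100% = DMSO only wells and 0% = binding blocked by excess unlabeled MEK5; lower values mean stronger disruption of MEK5 binding to MEKK3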
# An asterisk follows results filed as active; x = no result shown; ! = not confirmed by another sample; [ ] = dose if it differs, or a comment.
SMILES,MEKK3 PB1 HTS,MEKK2 WT-MEK5,MEKK2mut PB1 HTS,UBC13 inh,PREPL inh,ATG4B inhibitor,MEKK2wt confirm,MEKK2mut-MEK5,MEKK3-MEK5 inh
C=CCc1c(C)nc2c(OC)cccc2c1Cl,131*,111,-1,14,2,2,103,-2,100
Oc1[nH]c2ccccc2c1N=NC(=S)N1CCOCC1,104,98,1,11,-4,-7,x,x,x
CC1=Nc2cccc([N+](=O)[O-])c2NC(=O)C1,101,105,3,x,x,-6,x,x,x
CCCCNC(=S)N(CCN(CC)CC)Cc1cc2cc3c(cc2[nH]c1=O)OCO3,105,120,24*,8,17,-5,106,1,102
CC(C)c1ccc(N(CC(=O)NCCCN2CCOCC2)S(=O)(=O)c2ccccc2)cc1,x,x,x,8,x,3,x,x,x
CN(CC(=O)Nc1ccc(Cl)cc1)C(=O)CNC(=O)Cc1cccc2ccccc12,x,x,x,2,7,-8,x,x,x
Cc1ccc(NC(=O)COC(=O)CC2CCCC2)cc1Cl,70*[inhibitor],82,-3,10,-3,x,100,0,97
CC(=O)c1ccc(NC(=O)C(C)Sc2nnc3ccccn23)cc1 (stereo not given),x,x,x,-1,1,-2,x,x,x
O=C(CC1C[C@H](C(=O)N2CCOCC2)[C@@]2(CCC3CCCC3)c3[nH]c4ccccc4c3CCN2C1=O)NCCCn1ccnc1 (stereo not given in full),x,x,x,23,19,-11,x,x,x
CCN(CC)c1ccc(NC(=O)c2cncc(Br)c2)cc1,103,108,7,-3,8,5,x,x,x
CC(=O)Nc1cccc(NC(=O)CSc2ccc(C(F)(F)F)cc2[N+](=O)[O-])c1,104,107,5,3,2,-23,x,x,x
CCCCC12CN3CCN(CC(C3)/C1=N\NC(=O)Nc1ccccc1)C2,102,94,1,-4,-7,-1,x,x,x
COc1ccc(C(CCNCc2ccc(N(C)C)cc2)C(C)C)cc1 (stereo not given),103,124,19,8,-16,7,x,x,x
O=C(Nc1ccccc1N1CCOCC1)c1ccc(Cl)nc1,72*[inhibitor],86,1,5,9,7,101,-2,100
COC(=O)C1=C(C(=O)OC)C(c2ccc(OC)c(OC)c2)c2sc(=O)[nH]c2S1 (stereo not given),55*[inhibitor],60*[inhibitor],-17,-34,12,-11,90,-8,90
CCOc1c(Cl)cc(CNc2ccc(S(N)(=O)=O)cc2)cc1OC,111,107,2,-2,5,-6,x,x,x
Cc1ccnc(NS(=O)(=O)c2ccc(NC(=O)c3ccccc3F)cc2)n1,105,103,2,-3,-2,-7,x,x,x
CC(C)NC(=O)N(C)C[C@H]1Oc2ccc(NC(=O)C3CC3)cc2C(=O)N([C@H](C)CO)C[C@@H]1C,x,x,x,1,17,4,x,x,x
Cc1cc(NS(=O)(=O)c2ccc(NC(=O)CSc3nnc(-c4ccco4)n3C)cc2)nc(C)n1,141*,111,1,4,4,-1,110,11,107
CCCCN(C)C(=O)Cn1c(=O)oc2cc(S(=O)(=O)N3CC(C)CC(C)C3)ccc21 (stereo not given),132*,117,29,-8,9,9,111,9,102
Cc1cccc[n+]1CC(=O)Nc1ccc([N+](=O)[O-])cc1Cl,100,105,3,3,8,-2,x,x,x
CCOc1cc(CNCCSc2nnnn2C)cc(Br)c1OCc1ccccc1F,106,136*,11,12,-53,-11,135,17,108
Cc1ccc(CNC(=O)c2cc(-c3ccccc3)nn2CC2CC(c3cccc([N+](=O)[O-])c3)=NO2)cc1 (stereo not given),102,95,-4,8,-2,1,x,x,x
CC(C)(C)c1n[nH]c(=S)n(/N=C/c2cccs2)c1=O,147*,109,0,-9,-7,-1,104,15,104
CN(C)C(=S)NCc1ccccc1,102,102,2,-5,-1,-3,x,x,x
SMILES,MEKK3 PB1 HTS,MEKK2 WT-MEK5,MEKK2mut PB1 HTS,UBC13 inh,PREPL inh,ATG4B inhibitor,MEKK2wt confirm,MEKK2mut-MEK5,MEKK3-MEK5 inh
Cc1[nH]n(-c2ccc(F)cc2)c(=O)c1C=Nc1ccc(S(=O)(=O)N(C)C)cc1,97,11*[inhibitor],13,0,-7,-5,102,6,101
COc1ccc(-c2cc3nc(C)cc(N4CC(C)CC(C)C4)n3n2)cc1 (stereo not given),97,96,2,10,38,0,x,x,x
COc1cc2c3nnc(-c4ccccc4)c-3cn(Cc3ccc(F)cc3)c2cc1OC,99,166*,36,20,-11,-28,187,48,113
Nc1c(C(=O)c2ccco2)oc2ccccc12,95,97,-2,-22,2,x,x,x,x
Cc1c(C(=O)NCCSCc2c(F)cccc2Cl)cnn1-c1ccc(Cl)cc1,129*,128,28,3,1,19,97,-3,102
Cc1ccc(C(=O)NC(C)c2ccc(-n3ccnc3)cc2)o1 (stereo not given),x,x,x,-6,17,0,x,x,x
CCCCOc1ccc(CC(=O)NCC(=O)O)cc1,57*[inhibitor],92,-2,3,-5,2,99,3,105
COc1cc(C(=S)N2CCCCC2)ccc1OCC(=O)N1CCCC1,124*,118,5,1,17,9,99,-2,104
O=C1c2ccccc2C(=O)C12OC2c1cccc2ccccc12 (stereo not given),157*,107,1,-47,4,-15,103,2,103
O=C(NC1CCCC1)c1ccc2nc[nH]c2c1,105,108,19,-3,5,4,x,x,x
CC1(CCc2ccc3c(c2)OCO3)NCCc2c1[nH]c1ccccc21 (stereo not given),107,139,25*,11,2,-10,131,14,105
CCOC(=O)c1nnn2c1nc(SCC(C)=O)c1ccccc12,132*,138*,32,6,-1,5,99,-4,100
Cn1nc(C(=O)NCC2CCCO2)c2ccccc2c1=O (stereo not given),82*[inhibitor],86,-5,-6,16,2,103,1,102
O=C(Cn1cnc([N+](=O)[O-])n1)N/N=C/c1cc(Cl)ccc1O,135*,121,17,-9,11,-5,110,6,106
